Results filed as inconclusive are left out. Activity calls are given as the source filed them. The call rests on the fitted dose curve; in most records, active means well fitted curve in the direction sought with a large enough effect; inconclusive means small, poorly fitted or top-dose-only effect, or another doubt; inactive means no such curve, though single readings can be large; an effect the other way counts as inactive or inconclusive.
What was measured:
[1] = qHTS of pediatric cancer cell lines to identify multiple opportunities for drug repurposing: Primary screen for control Hh wild type fibroblast cells (AID 1347106); conditions: Hh wild-type fibroblast viability, CellTiter-Glo luminescence, 48 h; series mostly up to 46 µM;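 further: a drop in luminescence marks cytotoxicity and a rise apparent proliferation; nearly all actives have a fitted effect of over 55% in size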
Summary of the method: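 Viability after 48 h compound treatment at 37C, 500-1,000 cells/well, read as ATP luminescence with CellTiter-Glo. Primary screens used 11-point (MIPE, 0.78 nM-46 µM) or 8-point (NPC, 0.59 nM-46 µM) final concentrations; follow-up screens used 11-point dilutions.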

[2] = qHTS of pediatric cancer cell lines to identify multiple opportunities for drug repurposing: Primary screen for Rh30 cells (AID 1347107); conditions: Rh30 rhabdomyosarcoma viability, CellTiter-Glo luminescence, 48 h; series mostly up to 46 µM; further: nearly all actives have a fitted effect of over 75% in size; further: potency means the concentration at half of the fitted maximal effect
Summary of the method: (§1)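 Cells (500-1,000/well) rested 5 h, then received compounds for 48 h; metabolically active cells were measured by CellTiter-Glo luminescence. Final concentrations spanned up to 46 µM (MIPE, 11-point) or 0.59 nM-46 µM (NPC, 8-point) in primary screens, 11-point in follow-ups.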

[3] = qHTS of pediatric cancer cell lines to identify multiple opportunities for drug repurposing: Primary screen for Rh41 cells (AID 1347108); conditions: Rh41 rhabdomyosarcoma viability, CellTiter-Glo luminescence, 48 h; series mostly up to 46 µM; further: nearly all actives have a fitted effect of over 70% in size; further: potency means the concentration at half of the fitted maximal effect
Summary of the method: (§2)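 CRCs from 8- or 11-point titrations (lowest final 0.59 nM NPC, 0.78 nM MIPE). Cell viability: CellTiter-Glo after 48 h incubation, 15 min room-temperature development, luminescence imaging.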

[4] = qHTS of pediatric cancer cell lines to identify multiple opportunities for drug repurposing: Confirmatory screen for NB1643 cells (AID 1347109); conditions: NB1643 neuroblastoma cell viability; series mostly up to 45.9 µM; further: potency means the concentration at half of the fitted maximal effect; nearly all actives have a fitted effect of over 45% in size
Summary of the method: as §1

[5] = qHTS of pediatric cancer cell lines to identify multiple opportunities for drug repurposing: Confirmatory screen for A673 cells (AID 1347110); conditions: A673 Ewing sarcoma cell viability; series mostly up to 45.9 µM;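 further: potency means the concentration at half of the fitted maximal effect; cells exposed to compound for 48 h before the viability read; nearly all actives have a fitted effect of over 65% in size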
Summary of the method: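 Cells plated at 500-1,000/well were treated five hours later with multi-point dilutions up to 46 µM final. After two days, CellTiter-Glo was added and luminescence read.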

[6] = qHTS of pediatric cancer cell lines to identify multiple opportunities for drug repurposing: Confirmatory screen for SK-N-MC cells (AID 1347111); conditions: SK-N-MC cell viability; series mostly up to 45.9 µM;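 further: potency means the concentration at half of the fitted maximal effect; cells exposed to compound for 48 h before the readout; nearly all actives have a fitted effect of over 70% in size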
Summary of the method: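 Seed 500-1,000 cells/well; rest 5 h at 37 degrees C. Pin-transfer compounds, 11-point titration. Incubate 48 h. Add CellTiter-Glo, 15 min RT, read luminescence.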

[7] = qHTS of pediatric cancer cell lines to identify multiple opportunities for drug repurposing: Primary screen for MG 63 (6-TG R) cells (AID 1347105); conditions: MG 63 (6-TG R) viability, CellTiter-Glo, 48 h; series mostly up to 46 µM; further: nearly all actives have a fitted effect of over 50% in size; further: potency means the concentration at half of the fitted maximal effect
Summary of the method: as §2

[8] = qHTS of pediatric cancer cell lines to identify multiple opportunities for drug repurposing: Confirmatory screen for LAN-5 cells (AID 1347113); conditions: LAN-5 neuroblastoma cell viability; series mostly up to 45.9 µM; further: potency means the concentration at half of the fitted maximal effect; nearly all actives have a fitted effect of over 65% in size
Summary of the method: as §1

[9] = qHTS of pediatric cancer cell lines to identify multiple opportunities for drug repurposing: Confirmatory screen for DAOY cells (AID 1347114); conditions: DAOY medulloblastoma cells viability, cytotoxicity qHTS; series mostly up to 45.9 µM; further: potency means the concentration at half of the fitted maximal effect; nearly all actives have a fitted effect of over 65% in size
Summary of the method: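 Viability measured as metabolically active cells via CellTiter-Glo luminescence following 48 hours of compound exposure, 11-point dilutions in confirmatory testing. 500-1,000 cells/well plated 5 hours before dosing; controls were DMSO and 2.3 µM bortezomib.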

[10] = qHTS of pediatric cancer cell lines to identify multiple opportunities for drug repurposing: Confirmatory screen for BT-12 cells (AID 1347112); conditions: BT-12 rhabdoid tumor cells, viability; series mostly up to 45.9 µM; further: nearly all actives have a fitted effect of over 55% in size; further: potency means the concentration at half of the fitted maximal effect
Summary of the method: as §1

Measured: Potency

Cc1cccc(C=NNc2cc(N3CCOCC3)nc(OCCc3ccccn3)n2)c1
inactive: [1]

COc1cc2c(Nc3ccc(NC(=O)c4ccccc4)cc3)ncnc2cc1OCCCN1CCOCC1
inactive: [1]

O=C(NCCS(=O)(=O)c1ccc(C(F)(F)F)cn1)c1ccc(Cl)cc1
inactive: [1] | [2]

C=CC(=O)Nc1cccc(Oc2nc(Nc3ccc(N4CCN(C)CC4)cc3OC)ncc2Cl)c1
inactive: [1]
active: [2] 23.5 µM | [3] 0.118 µM | [4] 23.3 µM | [5] 20.8 µM | [6] 13100 nM

Nc1nc(-c2nn(Cc3ccccc3F)c3ncccc23)nc(N)c1N1CCOCC1
inactive: [1] | [2] | [3]

CC(=O)Nc1nc(C)c(-c2ccc(Cl)c(S(=O)(=O)NCCO)c2)s1
active: [7] 1.48 µM | [3] 6.62 µM | [4] 16.5 µM | [6] 8270 nM | [8] 6.57 µM

CCCn1c(=O)c2[nH]c(-c3cnn(Cc4cccc(C(F)(F)F)c4)c3)nc2n(CC)c1=O
inactive: [1] | [2] | [3]

Cc1nc(N)ncc1-c1nc(N2CCOCC2)c2sc(C(C)(C)O)cc2n1
active: [7] 0.296 µM | [3] 1.87 µM | [4] 1.65 µM | [5] 2.33 µM | [6] 293 nM | [8] 1.47 µM

C[C@@H]1CN(CC(=O)Nc2ccc3c(c2)Cc2cccc(-c4cc(=O)cc(N5CCOCC5)o4)c2S3)C[C@H](C)O1
inactive: [1]

O=C(Cc1ccc(-c2ccc(OCCN3CCOCC3)cc2)cn1)NCc1ccccc1
active: [7] 0.0235 µM | [3] 0.0296 µM | [5] 0.131 µM | [6] 147 nM | [8] 0.147 µM | [9] 0.117 µM

CC(C)(C)OC(=O)Nc1ccc(-c2cc(C(=O)NCCCCCCC(=O)NO)no2)cc1
active: [3] 3.72 µM | [4] 1.17 µM | [5] 2.33 µM | [6] 32.9 nM | [10] 18.5 µM
inactive: [7]

C[C@@H](Oc1cc(-n2cnc3ccc(CN4CCN(C)CC4)cc32)sc1C(N)=O)c1ccccc1C(F)(F)F
inactive: [7] | [3]
active: [4] 42.7 µM | [5] 0.117 µM | [6] 53.7 nM | [10] 47.9 µM | [8] 10.7 µM

O=C(NC1CCNCC1)c1[nH]ncc1NC(=O)c1c(Cl)cccc1Cl
active: [7] 3.72 µM | [3] 0.743 µM | [5] 0.414 µM | [6] 3020 nM | [10] 3.02 µM | [9] 1.17 µM

CCCNC(=O)Nc1ccc(Oc2ncnc3cc(OC)c(OC)cc23)cc1Cl
inactive: [1] | [2] | [3]

O=C(C=Cc1c(C(=O)O)[nH]c2cc(Cl)cc(Cl)c12)Nc1ccccc1
inactive: [1] | [2] | [3]

CC(=O)c1c(C)c2cnc(Nc3ccc(N4CCNCC4)cn3)nc2n(C2CCCC2)c1=O
inactive: [1]

Cn1c(CNc2ccc(C(=N)N)cc2)nc2cc(C(=O)N(CCC(=O)O)c3ccccn3)ccc21
inactive: [1] | [2] | [3]

Cc1ccc(CN2CCNCC2)cc1NC(=O)CNc1ccc(F)c(F)c1
inactive: [1]

Cn1c2ccccc2c2c3c(c4c5ccccc5n(CCC#N)c4c21)CNC3=O
active: [7] 14.8 µM | [4] 20.8 µM | [5] 4.65 µM | [6] 465 nM
inactive: [10]

O=C(C=Cc1cccc(S(=O)(=O)Nc2ccccc2)c1)NO
active: [7] 6.79 µM | [3] 6.79 µM | [4] 1.35 µM | [5] 6.03 µM | [6] 1510 nM | [10] 38 µM | [8] 1.7 µM | [9] 19.1 µM

COc1c(N2C[C@@H]3CCCN[C@H]3C2)c(F)cc2c(=O)c(C(=O)O)cn(C3CC3)c12
inactive: [1] | [2] | [3]

O=C(O)[C@H](Cc1c[nH]c2ccccc12)N1C(=O)c2ccccc2C1=O
inactive: [1] | [2] | [3]

CS(=O)(=O)c1ccc(-c2cnc(N)c(C(=O)Nc3ccccc3)n2)cc1
inactive: [1] | [3]

Cc1ccc(C(N)=O)cc1Nc1nccc(-c2cn(C(C)C)c3cnccc23)n1
inactive: [1]
active: [3] 18.7 µM | [5] 9.55 µM | [6] 7590 nM | [10] 13.5 µM | [8] 8.51 µM | [9] 13.5 µM

CCC[C@H](NC(=O)C(C#N)=Cc1cccc(Br)n1)c1ccccc1
inactive: [1]
active: [3] 14.8 µM

CC[C@H]1CN2CCc3cc(OC)c(OC)cc3[C@H]2C[C@@H]1C[C@@H]1NCCc2cc(OC)c(OC)cc21
active: [3] 4.69 µM | [4] 1.85 µM | [5] 0.657 µM | [6] 293 nM | [10] 0.261 µM | [8] 0.165 µM | [9] 3.69 µM
inactive: [1] | [2]
